PubChem BioAssay AID1224852 (National Center for Advancing Translational Sciences (NCATS), 2016)
Records with an inconclusive call do not appear. Calls of active or inactive are those of the source. The call rests on the fitted dose curve; in most records, active means well fitted curve in the direction sought with a large enough effect (not every such curve was filed as active); inconclusive means small, poorly fitted or top-dose-only effect, or effect the other way, or another doubt; inactive means no such curve, though single readings can be large or run the other way.

Assay: Cell viability assay for measurement of the protective activity of small molecules against cell death caused by Zika virus infection in human neural progenitor cells (hNPCs);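 further: 0% = ZIKV-infected cells without compound and 100% = uninfected cells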
Details: hNPC ZIKV-induced death protection, ATP luminescence, 72 h; series mostly up to 46.1 µM; protection, negative = more death: at the top concentration
Source text: National Center for Advancing Translational Sciences [NCATS] Johns Hopkins University School of Medicine Florida State University Assay Overview: Zika virus infection causes cell death in certain cell types including human neural progenitor cells (hNPCs), astrocytes, and astrocytoma cell line (SNB-19). This cell viability assay measures the ATP content (level) in human neural progenitor cells (hNPCs) using a luminescence readout that is proportional to viable cell numbers. Decrease in the luminescence signal after Zika virus infection indicates the cell death caused by Zika virus. Small molecule inhibitors […] the decreased luminescence signal after Zika virus infection, indicating the protective effect of that small molecule on the cell death caused by Zika virus infection. This observed protective effect of small molecules against Zika virus induced cell death may result from inhibition of virus replication or cellular response to the virus infection.
Assay Protocol Summary: The medium for hNPCs consists of DMEM/F12, N2 supplement (ThermoFisher, Cat.# 17502048), NEAA (ThermoFisher, Cat. # 11140050), 2 ug/ml heparin, 2 uM cyclopamine, and B27 (ThermoFisher, Cat. # 17504044). The ATP content assay kit (PerkinElmer, Cat.# 6016731) was used to determine cell viability. The reagent was reconstituted and prepared as described by the manufacturer. Cells were seeded in 384- or 1536-well assay plates and cultured at 37 C with 5% CO2 for 16 to 20 hours. The typical cell seeding density in the 1536-well plate assay is 350 cells/well in 3 ul medium for hNPCs in the tissue cultured treated/PDL coated plates. Compounds were added to cells and incubated for one hour before addition of ZIKV solution to cells (2 FFU/cell). After incubation at 37 C with 5% CO2 for 72 hours, the reagent mixture of the ATP content assay kit was added to each well, followed by incubation at room temperature for 10 minutes. The luminescence intensity of the assay plates was measured using a ViewLux plate reader (PerkinElmer). […] The percentage inhibitions of the decreased cell viability by small molecule inhibitors were then calculated.

| SMILES | protection, negative = more death |
| --- | --- |
| O=C(O)[C@H](CC(=O)N1C[C@@H]2CCCC[C@H]2C1)Cc1ccccc1 | 13.4% (inactive) |
| CCCS(=O)c1ccc2nc(NC(=O)OC)[nH]c2c1 (stereo not given) | -43.9% (inactive) |
| CC(=O)Nc1ccc([C@H](C)C(=O)Nc2ncc(C(C)C)s2)cc1 | -64.6% (inactive) |
| C=CCCCCCCCCC(=O)O | 5.55% (inactive) |
| O=C(Nc1ncc([N+](=O)[O-])s1)c1cccs1 | -40.1% (inactive) |
| CN(C)c1ccc(N=NS(=O)(=O)O)cc1 | -43.6% [at 88.3 µM] (inactive) |
| COc1ccc(CC2=NN3C([C@@H](CCc4ccccc4)[C@@H](C)O)=NC(C)C3C(=O)N2)cc1OC (stereo not given in full) | -42.9% (inactive) |
| COc1ccc(/C=C/C(=O)Nc2ccccc2C(=O)O)cc1OC | -34.7% (inactive) |
| O=c1c2ccccc2nc2n1CCc1c-2[nH]c2ccccc12 | -32.5% (inactive) |
| NC(N)=NN=C(/C=C/c1ccc([N+](=O)[O-])o1)/C=C/c1ccc([N+](=O)[O-])o1 | -84% (inactive) |
| CC(C)(C)COc1ccc(-n2cc(C(=O)O)cn2)cc1C#N | -36.5% [at 88.3 µM] (inactive) |
| CC(=O)Oc1cccc2c1C(=O)c1c(OC(C)=O)cc(C(=O)O)cc1C2=O | -25.4% (inactive) |
| Nc1ncnc2c1ncn2[C@@H]1O[C@@H](CO)[C@H](O)[C@H]1O | -14.4% [at 23.8 µM] (inactive) |
| Nc1c(S(=O)(=O)O)cc(Nc2ccc(Nc3nc(Cl)nc(Nc4ccc(S(=O)(=O)O)cc4)n3)c(S(=O)(=O)O)c2)c2c1C(=O)c1ccccc1C2=O | -33.4% (inactive) |
| COc1ccc(NC(=O)/C=C/c2ccc(Cl)cc2)cc1 | -28.4% (inactive) |
| O=C(O)CCC(=O)c1ccc(-c2ccccc2)cc1 | 0.919% (inactive) |
| NC1CCC(Nc2nc(Nc3ccc(C(=O)N4CCCCC4)cc3)c3ncn(-c4cccc(F)c4)c3n2)CC1 (stereo not given) | -79.2% (inactive) |
| Oc1cc(O)cc(/C=C/c2ccc(O)c(O)c2)c1 | -63.8% (inactive) |
| O=c1cc(-c2ccccc2)oc2cc(O)cc(O)c12 | -30.1% (inactive) |
| CC(=NNC(=S)N1CCC1)c1ccccn1 | -76.1% (inactive) |

| SMILES | protection, negative = more death |
| --- | --- |
| O=C1C[C@@H](c2ccc(O)cc2)Oc2cc(O)cc(O)c21 | -22.1% (inactive) |
| CCOCCOC(=O)/C=C/c1ccc(OC)cc1 | -28.4% (inactive) |
| CC(O)=C(C#N)C(=O)Nc1ccc(C(F)(F)F)cc1 | -61.6% (inactive) |
| COc1cccc(-c2cc(=O)c3ccccc3o2)c1N | -47.7% (inactive) |
| Oc1ccc(/C=C/c2cc(O)cc(O)c2)cc1 | -73.8% (inactive) |
| CCCSc1ccc2nc(NC(=O)OC)[nH]c2c1 | -53.9% (inactive) |
| Cc1csc(NC(=O)c2sc3nc4c(c(C(F)(F)F)c3c2N)CCC4)n1 | -75.6% (inactive) |
| COc1ccc(C=CC(=O)Nc2ccccc2C(=O)O)cc1OC | -50% (inactive) |
| Cc1ccc(C(=O)c2ccc(CC(=O)O)n2C)cc1 | -31.2% (inactive) |
| CC(C)c1ccc2oc3nc(N)c(C(=O)O)cc3c(=O)c2c1 | -79% (inactive) |
| NC(=O)c1cccc2[nH]c(-c3ccc([C@H]4CCCN4)cc3F)nc12 | -66.1% (inactive) |
| c1ccc(CCNc2nc(-c3ccccc3)cs2)cc1 | -7.96% (inactive) |
| O=C(c1ccccc1)c1ccc2n1CCC2C(=O)O (stereo not given) | -6.75% (inactive) |
| C[C@@H](N)c1ccc(C(=O)Nc2ccnc3[nH]ccc23)cc1 | -39.7% (inactive) |
| CN(C)CCCSc1ccccc1NC(=O)/C=C/c1ccccc1 | 8.23% (inactive) |
| CCOC1OC(=O)C[C@H]1NC(=O)[C@@H]1CCCN1C(=O)[C@@H](NC(=O)c1ccc(N)c(Cl)c1)C(C)(C)C (stereo not given in full) | 3.69% (inactive) |
| CNC(=O)c1ccccc1Sc1ccc2c(/C=C/c3ccccn3)n[nH]c2c1 | -66.1% (inactive) |
| O=C(CS)Nc1ccccc1 | -49.6% (inactive) |
| O=C(Nc1ccc(OC(F)(F)F)cc1)c1sccc1NCc1ccnc2ccccc12 | -51.9% (inactive) |
| CC1(C)Cc2c(sc(NC(=S)NC(=O)c3ccccc3)c2C(=O)O)CO1 | 2.37% (inactive) |
